Assay results taken from PubChem BioAssay (EPA / NIEHS).
“And” between values parts separate entries of the source, which are not always exact repeats. Equal values may be shown once. The source holds several records for some structures; these can differ, active in one and inactive in another. The source made the active and inactive calls. How the source made its calls: active means hit-call score of the fitted dose curve at least 0.9, where 1 is the maximum; inactive means score below 0.9.

What was measured:
[1] = read-out: Tissue plasminogen activator (tPA), PLAT (gene 5327); test: BSK_BE3C_tPA: BioMAP Diversity Plus: BE3C Assay for Tissue plasminogen activator (tPA) Biomarker Activity (AID 2283041); conditions: primary human bronchial epithelial cells; actives raise or lower the signal
Summary of the method: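 Bidirectional curve fitting relative to DMSO defined activity, with tPA detected by ELISA in chemically treated human bronchial epithelial primary cells at 24 hours.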

[2] = read-out: Interleukin-8 (IL8), CXCL8 (gene 3576); test: BSK_CASM3C_IL8: BioMAP Diversity Plus: CASM3C Assay for Interleukin-8 (IL8) Biomarker Activity (AID 2283042); conditions: primary human coronary artery smooth muscle cells; actives raise or lower the signal;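 further: IL-8 protein level quantified by ELISA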
[3] = read-out: Human Leukocyte Antigen - DR isotype (HLADR), HLA-DRA (gene 3122); test: BSK_CASM3C_HLADR: BioMAP Diversity Plus: CASM3C Assay for Human Leukocyte Antigen - DR isotype (HLADR) Biomarker Activity (AID 2283043); conditions: primary human coronary artery smooth muscle cells; actives raise or lower the signal;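 further: cell-surface HLA-DR protein level quantified by ELISA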
[4] = read-out: Macrophage colony-stimulating factor (MCSF), CSF1 (gene 1435); test: BSK_CASM3C_MCSF: BioMAP Diversity Plus: CASM3C Assay for Macrophage colony-stimulating factor (MCSF) Biomarker Activity (AID 2283044); conditions: primary human coronary artery smooth muscle cells; actives raise or lower the signal;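 further: M-CSF protein amount quantified by ELISA after 24 h exposure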
[5] = read-out: Low-density lipoprotein receptor (LDLR), LDLR (gene 3949); test: BSK_CASM3C_LDLR: BioMAP Diversity Plus: CASM3C Assay for Low-density lipoprotein receptor (LDLR) Biomarker Activity (AID 2283045); conditions: primary human coronary artery smooth muscle cells; actives raise or lower the signal;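 further: LDLR protein level on the cell surface quantified by ELISA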
[6] = read-out: Monocyte Chemoattractant Protein-1 (MCP1), CCL2 (gene 6347); test: BSK_CASM3C_MCP1: BioMAP Diversity Plus: CASM3C Assay for Monocyte Chemoattractant Protein-1 (MCP1) Biomarker Activity (AID 2283046); conditions: primary human coronary artery smooth muscle cells; actives raise or lower the signal;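 further: MCP-1 level quantified by ELISA 24 h after dosing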
[7] = BSK_CASM3C_Proliferation: Cell Proliferation Assessment in the BioMAP Diversity Plus: CASM3C Assay (AID 2283047); conditions: primary human coronary artery smooth muscle cells;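 further: sulforhodamine B total protein stain as relative cell number at 560 nm; sub-confluent cells exposed 48 h before staining; fitted both ways against DMSO so gain or loss of cell number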
[8] = read-out: Monokine induced gamma interferon (MIG), CXCL9 (gene 4283); test: BSK_CASM3C_MIG: BioMAP Diversity Plus: CASM3C Assay for Monokine induced gamma interferon (MIG) Biomarker Activity (AID 2283048); conditions: primary human coronary artery smooth muscle cells; actives raise or lower the signal;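 further: MIG protein level measured by ELISA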
[9] = read-out: serum amyloid A (SAA), SAA1 (gene 6288); test: BSK_CASM3C_SAA: BioMAP Diversity Plus: CASM3C Assay for serum amyloid A (SAA) Biomarker Activity (AID 2283049); conditions: primary human coronary artery smooth muscle cells; actives raise or lower the signal;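 further: SAA protein level quantified by ELISA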
[10] = BSK_CASM3C_SRB: Viability Assessment in the BioMAP Diversity Plus: CASM3C Assay (AID 2283050); conditions: primary human coronary artery smooth muscle cells;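 further: total protein by SRB staining as cytotoxicity measure in parallel cultures; cells exposed to compound for 24 h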
[11] = read-out: Thrombomodulin, THBD (gene 7056); test: BSK_CASM3C_Thrombomodulin: BioMAP Diversity Plus: CASM3C Assay for Thrombomodulin Biomarker Activity (AID 2283051); conditions: primary human coronary artery smooth muscle cells; actives raise or lower the signal;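 further: thrombomodulin protein level measured by ELISA 24 h after dosing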
[12] = read-out: Tissue Factor, F3 (gene 2152); test: BSK_CASM3C_TissueFactor: BioMAP Diversity Plus: CASM3C Assay for Tissue Factor Biomarker Activity (AID 2283052); conditions: primary human coronary artery smooth muscle cells; actives raise or lower the signal;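 further: cell surface tissue factor protein level read by ELISA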
[13] = read-out: Interferon-gamma inducible Protein 10 (IP10), CXCL10 (gene 3627); test: BSK_hDFCGF_IP10: BioMAP Diversity Plus: hDFCGF Assay for Interferon-gamma inducible Protein 10 (IP10) Biomarker Activity (AID 2283053); conditions: primary human foreskin fibroblasts; actives raise or lower the signal
Summary of the method: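 IP-10 levels, quantified by ELISA, are taken from human foreskin fibroblast cultures 24 h after chemical treatment, with DMSO serving as negative control and baseline for bidirectional analysis.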

[14] = read-out: Urokinase-type plasminogen activator receptor (uPAR), PLAUR (gene 5329); test: BSK_CASM3C_uPAR: BioMAP Diversity Plus: CASM3C Assay for Urokinase-type plasminogen activator receptor (uPAR) Biomarker Activity (AID 2283054); conditions: primary human coronary artery smooth muscle cells; actives raise or lower the signal;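 further: cell-surface uPAR protein level quantified by ELISA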
[15] = read-out: Vascular cell adhesion molecule 1 (VCAM1), VCAM1 (gene 7412); test: BSK_CASM3C_VCAM1: BioMAP Diversity Plus: CASM3C Assay for Vascular cell adhesion molecule 1 (VCAM1) Biomarker Activity (AID 2283055); conditions: primary human coronary artery smooth muscle cells; actives raise or lower the signal;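 further: VCAM-1 protein level quantified by ELISA on the cells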
[16] = read-out: Collagen III, COL3A1 (gene 1281); test: BSK_hDFCGF_CollagenIII: BioMAP Diversity Plus: hDFCGF Assay for Collagen III Biomarker Activity (AID 2283056); conditions: primary human foreskin fibroblasts; actives raise or lower the signal
Summary of the method: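 Cells: human foreskin fibroblasts, primary. Dosing followed by 24 h incubation, then ELISA for collagen III. Both increases and decreases scored relative to DMSO.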

[17] = read-out: Epidermal growth factor receptor (EGFR), EGFR (gene 1956); test: BSK_hDFCGF_EGFR: BioMAP Diversity Plus: hDFCGF Assay for Epidermal growth factor receptor (EGFR) Biomarker Activity (AID 2283057); conditions: primary human foreskin fibroblasts; actives raise or lower the signal
Summary of the method: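 Measured by ELISA: EGFR levels on primary human foreskin fibroblasts 24 h after chemical treatment, analysed relative to DMSO with bidirectional fitting.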

[18] = read-out: Interleukin-8 (IL8), CXCL8 (gene 3576); test: BSK_hDFCGF_IL8: BioMAP Diversity Plus: hDFCGF Assay for Interleukin-8 (IL8) Biomarker Activity (AID 2283058); conditions: primary human foreskin fibroblasts; actives raise or lower the signal
Summary of the method: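 IL-8 levels from compound-treated primary human fibroblasts were read by ELISA at 24 h, with DMSO serving as baseline for bidirectional fitting.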

[19] = BSK_hDFCGF_Proliferation: Cell Proliferation Assessment in the BioMAP Diversity Plus: hDFCGF Assay (AID 2283059); conditions: primary human foreskin fibroblasts;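 further: curves fitted for both rise and fall of signal versus DMSO baseline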
Summary of the method: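 Primary human foreskin fibroblasts, sub-confluent; […]; 10% TCA fix, 0.1% SRB stain, A560 total protein. Gain/loss fitted bidirectionally vs DMSO control.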

[20] = read-out: Macrophage colony-stimulating factor (MCSF), CSF1 (gene 1435); test: BSK_hDFCGF_MCSF: BioMAP Diversity Plus: hDFCGF Assay for Macrophage colony-stimulating factor (MCSF) Biomarker Activity (AID 2283060); conditions: primary human foreskin fibroblasts; actives raise or lower the signal
Summary of the method: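 M-CSF levels, determined by ELISA, are taken at 24 h after dosing human skin fibroblasts. Responses in either direction are fitted with DMSO serving as the baseline.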

Measured: AC50

O=C(F)C1(F)C(F)(F)C(F)(F)C(F)(F)C(F)(F)C1(F)F
inactive: [1] | [2] | [3] | [4] | [5] | [6] | [7] | [8] | [9] | [10] | [11] | [12] | [13] | [14] | [15] | [16] | [17] | [18] | [19] | [20]

OCC(O)CC(F)(F)C(F)(F)C(F)(F)C(F)(F)C(F)(F)C(F)(F)C(F)(F)C(F)(F)F (centres undefined)
inactive: [1] | [2] | [3] | [4] | [5] | [6] | [7] | [8] | [9] | [10] | [11] | [12] | [13] | [14] | [15] | [16] | [17] | [18] | [19] | [20]

O=C=Nc1cccc2c(N=C=O)cccc12
inactive: [1] | [2] | [3] | [4] | [5] | [6] | [7] | [8] | [9] | [10] | [11] | [12] | [13] | [14] | [15] | [16] | [17] | [18] | [19] | [20]

O=C1C=CC(=O)N1c1ccc(Cc2ccc(N3C(=O)C=CC3=O)cc2)cc1
active: [1] 3.46 µM | [2] 11 µM | [3] 2.88 µM | [4] 5.07 µM | [5] 2.03 µM | [6] 4.19 µM | [7] 0.688 µM | [8] 5.42 µM | [9] 3.21 µM | [10] 4.31 µM | [12] 3.35 µM | [14] 5.3 µM | [15] 2.94 µM | [16] 4.09 µM | [19] 0.162 µM | [20] 2 µM
inactive: [11] | [17] | [18]

Cc1cc(O)c(C(C)(C)C)cc1C(C)(C)C
active: [1] 5.21 µM | [2] 8.77 µM | [3] 3.5 µM | [4] 4.59 µM | [5] 5.37 µM | [6] 5.83 µM | [7] 3.85 µM | [8] 12.5 µM | [9] 4.22 µM | [10] 4.99 µM | [11] 12 µM | [12] 3.61 µM | [14] 8.38 µM | [15] 4.81 µM | [16] 1.92 µM | [19] 1.78 µM | [20] 5.42 µM
inactive: [17] | [18]

C[Si](Cl)(Cl)CCC(F)(F)C(F)(F)C(F)(F)C(F)(F)C(F)(F)C(F)(F)F
inactive: [1] | [2] | [3] | [4] | [5] | [6] | [7] | [8] | [9] | [10] | [11] | [12] | [14] | [15] | [16] | [17] | [18] | [20]
active: [16] 0.332 µM | [19] 115 nM and 2.85 µM | [20] 0.605 µM

OCCCCC(F)(F)C(F)(F)C(F)(F)C(F)(F)F
inactive: [1] | [2] | [3] | [4] | [5] | [6] | [7] | [8] | [9] | [10] | [11] | [12] | [14] | [15] | [16] | [17] | [18] | [19] | [20]

CCN(CC)c1ccc(N=Nc2ccccc2)cc1
active: [1] 27.7 µM | [3] 31.9 µM | [6] 4.07 µM | [7] 8.48 µM | [10] 20 µM | [11] 11.3 µM | [15] 3.04 µM | [16] 3.65 µM | [19] 8.62 µM
inactive: [2] | [4] | [5] | [8] | [9] | [12] | [14] | [17] | [18] | [20]

NC(=O)C(F)(F)C(F)(F)C(F)(F)F
inactive: [1] | [2] | [3] | [4] | [5] | [6] | [7] | [8] | [9] | [10] | [11] | [12] | [14] | [15] | [16] | [17] | [18] | [19] | [20]

CCN(CC)c1ccc2c(c1)Oc1cc(N(CC)CC)ccc1C21OC(=O)c2ccccc21
inactive: [1] | [2] | [3] | [4] | [5] | [6] | [7] | [8] | [9] | [10] | [11] | [12] | [14] | [17] | [18] | [20]
active: [15] 1.98 µM | [16] 10 µM | [19] 10.5 µM

O=C(O)CCC(F)(F)C(F)(F)C(F)(F)C(F)(F)C(F)(F)C(F)(F)C(F)(F)F
inactive: [1] | [2] | [3] | [4] | [5] | [6] | [7] | [8] | [9] | [10] | [11] | [12] | [14] | [15] | [16] | [17] | [18] | [19] | [20]
